Measured values published in the supplement of paper PMC10681739.

Tests used:
[1] = molecular target: T1, ETS1 (UniProt P14921); test: ETS1 binding intensity (PBM fluorescence), ETS1 alone (arbitrary fluorescence units); higher = stronger binding; conditions: ETS1 concentration 1 nM; RUNX1 concentration 0 nM
T1 sequence: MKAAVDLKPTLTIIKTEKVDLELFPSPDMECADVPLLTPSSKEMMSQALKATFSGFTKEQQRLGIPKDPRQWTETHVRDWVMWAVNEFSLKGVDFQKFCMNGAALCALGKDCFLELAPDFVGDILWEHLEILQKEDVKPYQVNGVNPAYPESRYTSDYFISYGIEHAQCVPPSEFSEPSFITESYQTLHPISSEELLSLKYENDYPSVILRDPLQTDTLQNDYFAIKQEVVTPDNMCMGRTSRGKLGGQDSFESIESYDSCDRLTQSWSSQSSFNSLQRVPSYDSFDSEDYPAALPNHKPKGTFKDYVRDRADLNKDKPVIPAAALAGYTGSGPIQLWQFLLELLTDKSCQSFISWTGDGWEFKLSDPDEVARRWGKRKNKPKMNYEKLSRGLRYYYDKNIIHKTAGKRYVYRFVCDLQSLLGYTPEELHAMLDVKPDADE

[2] = molecular target: T1, ETS1; test: ETS1 binding intensity (PBM fluorescence) in presence of RUNX1, normalised to ETS1-only experiment (arbitrary fluorescence units); higher = stronger binding; conditions: ETS1 concentration 1 nM; RUNX1 concentration 25 nM

Sequence | ETS1 binding intensity [1] | ETS1 binding intensity [2]
AAAAAATGGAGGAAGTTACCTCCAGTGGTTTTGTGA | 751 | 1310
GAACTGAAGAAGGCAGGAAGCCACAGGCTCCTGGGT | 1730 | 2280
GCCTGCGCTCTTTCCGGTAGCCACAGCCTCGTCTAA | 1290 | 1220
CGACGTCACTTCCGCTGGTTCAAGCACCGCGAGACT | 1900 | 1500
GGAGGGCTTCCTGCCCACCACCACCCACAGCAGCTG | 730 | 676
CTGGCTACAGGAAAAACAAAGTCAAACCACAGCACT | 473 | 929
GAAACCTCACTCTGAGGATGTGGGTTCTGCCTTCTT | 522 | 1710
AGGAGAGGATGTTGCTTGAAGGTGTGGTCTCCTCCA | 549 | 462
GCAGTCGCTAAGGGCGGAAACCACTGTTTGGGAGCT | 2110 | 3180
AGTTTCTCCAGGAAGCGCTGAGGTTTTCTCAGAAGT | 763 | 1160
CTGCACAGGGAAGTGAGTGTCGAGCTCACCGCACCG | 383 | 690
ACAGATGGTCCGGAACTTCAGAAAACCACTCATTGT | 583 | 592
TCTCTTCTCCCCATCCGCCCGAGACCACAGCCACTC | 509 | 507
AAGCTGAAAAGGGGATGTGGTTGCCTGCCTGTGGGA | 534 | 863
GTCTTGTACCCTAGAGGATGTGGTAGCCCTAAATAA | 1060 | 2290
CTCAGAGCTGCGGAAACTACAACTCCCACAAGGCTG | 738 | 633
ATTAAAGACTTCCGTGCAAGACCACAGCTGCCTGAC | 555 | 513
ACCTCTTCCGAGACCCAAAATGCGCGGTCTGGAGAG | 448 | 328
CCAGGATGTAGTTTGGCCACTATTGAGTGGTTTGTT | 448 | 502
GGAGCGACGGAAGCACCTGAAGCGGTCTTTCCCCGA | 514 | 349
AGTACAAAGGGGAAATGTCTCTTGGTGGTTGATAAG | 628 | 564
ACCCTCTTTCCGGTGGAAAGCTGCGGCCTCCCAGAG | 464 | 380

Sequence | ETS1 binding intensity [1] | ETS1 binding intensity [2]
GCTCTGGCGGAAGATGTCCCTGCGGTGCAGCTGCCG | 397 | 465
TGAGAAGGCAGGATAAGTGACCACATATTTATGCCA | 435 | 874
AACCAAGAGGATTTCCTGCCCACACACTCAGCGTCT | 870 | 751
GCATTTCTCAGAAAAGGAAGCGGTTGTGCCGGGAGG | 1530 | 2100
AGCACAGGTTCCCAGGAAATGTGGGTTGAACAAGGC | 1250 | 1250
GGTGTTAGTAGTCAAGGAAGTGGTCACCCTTGACAG | 1010 | 2150
CATGAGAAACATCCTGCCCAACCACCTGACTACAAG | 492 | 511
CTGTTCTCATCCGCCCGCTCTGAGTCACCCACACCT | 465 | 441
GAGAGCTGAGCGGAAGCTCAGCTGTGGGGCTGGTTG | 1740 | 1990
AGTGTAAACACGGAAGTGGCCGCAGGGGTGGGGGAT | 1820 | 2690
CTGCGCTTCCGCTTCACCCGGAGTACAGCGGTCCTG | 842 | 713
TCGGTGAAGGACGGAAGATGATAGCCACATTTCTTC | 512 | 485
GCCGTGAGAAACATCCTGCCTAACCACCTGACTACA | 618 | 678
CTCCTGAGGAAGTAGTTACAGACACCACAGCGGAGG | 511 | 491
CTTCAGGGGTGGGGCTTCCTGCCGCAGAGCCGCCTT | 543 | 557
CAGCCCTCTTCCTGCCTGTCTGTGGCTGGTGAGGTT | 597 | 431
CAGCCAGCCAGGAAGCAGGGGCTGCGGGGCTGACAG | 691 | 524
GGGCAGCATCCTGTGCCTGCTTCTCTTACCCACATC | 494 | 453
CGCCCTCCGGAAGAGAGGGCGGACCGCGGCCGCGCA | 570 | 636
TGACTCACCTTCCTGTAGGTTGGTTTTCTGCATATC | 472 | 308
CAACAAGAGGAAATCAGAAACACTGAAGCCACAGCT | 420 | 463
TGCGCCAGCCTTCCTGTCGTGGTCACCGGTGGCAGC | 446 | 400

Sequence | ETS1 binding intensity [1] | ETS1 binding intensity [2]
GCAGGAAGACTAACACAAAACCATCAAACCACTCTG | 511 | 543
TCAGGAAGTGGTGTGACCAGCATGTGAACCGCGGCA | 681 | 1110
CAGCTGCCTCCAGGAAGCGGTAAGTGACTCTGGTGG | 1150 | 1660
CCGGGCCTCCAGACGGAACTGTGGGCGAGGGGAGGG | 470 | 404
TGCTTCCGGCGGGCGCTTGCTCCCCGCGGTCCGCAC | 657 | 762
TCTTTTTATTTCCTGTGCAGTCTCGCCCACAGCACT | 1070 | 1030
CTTTTTGATTTCCTCAAGCATCCCACAAATACACAG | 539 | 659
CACTTGTCCTTCCTGGCCTGCGGCCGCCACCACTTC | 443 | 372
TCAGGGTCAGCAGGAGGAAACCACGCACTACATGCT | 437 | 451
GCTAAAGGAAGCTCTGTACAGCTGTGGTAAGGTGGC | 552 | 792
CCTGAGCGCCCGGAAGGAAGGCTGTGGTAGGTTGTC | 1270 | 1570
GGAGCGGCGGAAGGGAGCTTGCGGCGGGAGGCTGAA | 423 | 485
CGTTTCCTGTGGCTGCAGCTCTCCCCACCCACACAC | 829 | 781
GTGGCTTCCTGCCATTGACAATTGCGGGATGGCTTT | 529 | 542
AGCGGCTTCCTGCTGGGCTTTTGCACTCCCCACAAC | 510 | 523
CTTCGCCGCTTCCAGGAAGGGCCACAACGGCCGTCG | 563 | 483
GTGCGGCGGGAAACGCGTTCCCCGGCAACCGCGCCC | 401 | 479
AGCTCCAGGAAGAGGGCCTGAAAACCAAACGGGGGA | 408 | 474
TACCACCTCAGGATGTCTGAACCACATGCAAGCAGG | 439 | 571
AACAGCTTTTGTCCAGGATGTGGCTTCATAGCCTTG | 1650 | 2340
GCTCGCGTCATCCTGCAGCGCCGACACCACAGACAC | 501 | 505
TGACGGCCAGGAAGCCTGAAGCCGCAGGGGCCGCCG | 345 | 595

Sequence | ETS1 binding intensity [1] | ETS1 binding intensity [2]
TTGGAGACACACAAAGGATGTGGGCTGTGCGTGTGT | 1380 | 1780
AGCGGATTCCGGACATAACAATCTACAGCGGTCTTA | 444 | 417
GGAGGAAGGCAGGAAAGAAAGAGGTGGTTTCGGCAC | 605 | 762
CAACTCACATCCTCTGGCAACAACCACTAATCCACT | 460 | 525
CGAAGAGGAAGCCCCTGTATCACCCCACAAGAAGCC | 544 | 555
CCTCATTTCCGGGCTGTTTGCGCGCAAGCCCACATC | 1090 | 968
TAAACGTCAGCTTCCTTTGTGGCTTACCCTCCCGCC | 495 | 582
GCGCACACATGCTTCCTGTGGTGACTGGGCGCTTCA | 527 | 512
GGGAGGAAGTGTGAAGGGACTTTTGTGGTGAGTGAT | 549 | 910
ATAAAGGATGTACAGTATTTAGAGAACAGTGGTTAA | 553 | 485
ACAGCGCCTCTTCCTGCTCTACCACATCTGATGTCC | 512 | 352
GAGCAGCGGGAGGAAGCTGCGGCGCGCAGAGCAGAG | 534 | 486
GTAGCCGGGTGTTCCGGAGCGCTGCGGGCAAAGCAG | 387 | 539
CACCTGCCTTGCTTCCTGCGGTGCAACCGGCGGGAG | 499 | 585
TAAACCCTGCTTCCTGTCCCTGCGCCCCACAAGGAG | 1290 | 1150
CCGAGCCGGCCTCTTCCGCCGCAAGTCCCTCCCCAA | 548 | 428
AATATAGGAAGTGTCAGCTAGGGAACTCAACCACAA | 496 | 382
GGAGGAAGAGAGGAAACGGGGGCGGCCGCAGCTTCT | 836 | 1070
GGGGGAATGTAGGAAGTATCATCGCCCACAAGAAAG | 644 | 807
CGTTTGCCTATCTTCCTCCCCACAGAAGCACTCCAT | 453 | 399
GGATGGCGGAAGAGGCGGCTGAGGCCGCAGGACGTG | 4630 | 4800
CTGCCTTGCTTTTCCGGTCGCCGCGGTCCTCTGCGC | 2130 | 2110

Sequence | ETS1 binding intensity [1] | ETS1 binding intensity [2]
GACGCTCTCTTCCTGTCTTTGTGGCTCCAGAAAGGC | 830 | 630
CTAGGGAGAGGATGTGAGTTTGTCTGTGGGGGTGGT | 796 | 828
TGAAGGGACGGAAGGGACAGAACTTGCGGGAGGCAC | 497 | 416
ATAGTCACCGTTCCGGCCCTCCTCCACCGCACTTCT | 445 | 578
GCCTGAAGCAGAGGATGTGGCTTCTGGCCCTCCCCT | 1460 | 1800
ACACCACTCAGGAAGACAAAGCCACACCTCACACCG | 487 | 440
TGGGACGAGTGGGCGGAAACAGCCGCAGGTCTCTCT | 1990 | 2750
CTGTGGCCTAGAAGCTTCCTGCCGCAGCTCTGAGGA | 534 | 505
GAAGAAGTCAGGAAATGCTGCCGCAGCAGCCAGCCC | 878 | 1070
CCCTCTGAGACAGGATTTGCTTCCCACACAAGGCTA | 495 | 629
ACGTAGACAGGAAAGTAATGTGGTTCAGGACTGAGT | 746 | 766
TCCCGAGAGTGCGGCGGAAACCACGCGGCGCCGCCG | 1360 | 1570
CAGCTTCCGGGCTAATTAGCAGTCGCGGTGTGCCGC | 413 | 450
GGCAGGCAGCAGAGGAAACCACCCCCACCCACTCCC | 1420 | 1640
CTGGCAGGCCTCACTTCCTCACCACATGGCCCTCCC | 543 | 640
CTGTCAGGATGTTGGCTTGTGAGCCCACAATCCTCT | 413 | 451
ATTACATCCGGGCTCCGCGACACGCCCGAACCACAA | 549 | 427
ACCCAGGGGACTTCCTGGCTCAGTGCCACAACCCAG | 545 | 393
